26 compounds from PubChem BioAssay (Tox21) can be followed below.

Inconclusive results are not listed. Unmarked numbers belong to inactive results. Activity calls are given as the source filed them. Unless noted, calls follow the shape of the dose curve; as a rule, active = well fitted curve in the direction sought with a large enough effect in the repeat runs; inconclusive = weak or mixed curves; inactive = no such curve, though single readings can be large; an effect the other way counts as inactive or inconclusive.

Experiment [1] can be described thus: qHTS assay to identify small molecule that activate the aryl hydrocarbon receptor (AhR) signaling pathway - cell viability counter screen (AID 743086).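 Also: HepG2 liver cells carrying the AhR DRE luciferase reporter; series mostly up to about 70 µM; nearly all actives have a fitted effect of over 45% in size.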 Summed up: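 HepG2-AhR-luc (HG2L7.5c1) cells, 4000/well, treated 24 h at 37 C with compound; viability measured as CellTiter-Fluor fluorescence after 30 min in the same wells as the luciferase read.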
Background: qHTS replaces the single test concentration by a dilution series.

Experiment [2] deals with Peroxisome proliferator-activated receptor gamma (Homo sapiens) (UniProt P37231). The experiment in a line: qHTS assay to identify small molecule agonists of the peroxisome proliferator-activated receptor gamma (PPARg) signaling pathway (AID 743094; active = well fitted activation curve with a large enough effect in the signal ratio in the repeat runs, not every such curve was filed as active; the % refers to the signal ratio). Put shortly: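 Fluorescence-based beta-lactamase readout in HEK293H PPARg UAS-bla cells after 17 h compound exposure (37C) and 1 h B/G FRET substrate incubation at room temperature.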
Peroxisome proliferator-activated receptor gamma (Homo sapiens), sequence (P37231 whole entry, looked up): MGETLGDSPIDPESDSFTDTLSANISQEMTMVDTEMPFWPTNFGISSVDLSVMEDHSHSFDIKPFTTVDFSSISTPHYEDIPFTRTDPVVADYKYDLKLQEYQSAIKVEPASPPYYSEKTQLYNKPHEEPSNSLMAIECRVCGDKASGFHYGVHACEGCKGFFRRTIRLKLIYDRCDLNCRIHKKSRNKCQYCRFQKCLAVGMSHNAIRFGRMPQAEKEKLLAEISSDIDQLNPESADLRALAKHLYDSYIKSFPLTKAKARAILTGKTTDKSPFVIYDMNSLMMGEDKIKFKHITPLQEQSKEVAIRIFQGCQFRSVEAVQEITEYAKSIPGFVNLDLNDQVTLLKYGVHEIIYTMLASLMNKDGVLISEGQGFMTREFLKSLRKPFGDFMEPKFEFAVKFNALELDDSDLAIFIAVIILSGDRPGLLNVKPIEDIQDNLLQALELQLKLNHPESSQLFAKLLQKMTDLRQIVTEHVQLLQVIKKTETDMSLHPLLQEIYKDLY

The target is the same in experiment [3]. Description: qHTS assay to identify small molecule antagonists of the peroxisome proliferator-activated receptor gamma (PPARg) signaling pathway (AID 743191; calls by dose curve; also: series mostly up to about 63 µM; nearly all actives have a fitted effect of over 30% in size). Summed up: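 GeneBLAzer PPARg UAS-bla HEK293H cells, 5 h post-plating, exposed to compounds 17 h at 37C. LiveBLAzer B/G FRET substrate added for 1 h at room temperature; beta-lactamase reporter read by fluorescence intensity.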

Experiment [4] in a line: qHTS assay to identify small molecule antagonists of the peroxisome proliferator-activated receptor gamma (PPARg) signaling pathway - cell viability counter screen (AID 743194). Also: nearly all actives have a fitted effect of over 55% in size. Put shortly: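 Cytotoxicity counter screen in PPARg-bla HEK293H cells, same wells as reporter assay. Compounds plus 50 nM rosiglitazone (final) for 17 h at 37 C, then viability read by CellTiter-Glo luminescence.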

Experiment [5] is described as follows: qHTS assay for small molecule agonists of the antioxidant response element (ARE) signaling pathway (AID 743202; active = well fitted activation curve with a large enough effect in the signal ratio in the repeat runs, not every such curve was filed as active; the % refers to the signal ratio). Summed up: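 HepG2 ARE-bla reporter line, 2,000 cells/well; 5 h preincubation 37 C/5% CO2; compound (DMSO) 16 h 37 C; B/G FRET substrate 2 h RT; fluorescence intensity.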
Experiment [6] in a line: qHTS assay for small molecule agonists of the antioxidant response element (ARE) signaling pathway - cell viability counter screen (AID 743203; calls by dose curve; also: nearly all actives have a fitted effect of over 55% in size). Summed up: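 Parallel cytotoxicity read-out for the ARE-bla screen: HepG2 reporter cells, 16 hrs with compounds, then CellTiter-Glo luminescence.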
The nature of experiment [7]: qHTS assay for small molecule activators of the heat shock response signaling pathway - cell viability counter screen (AID 743209). Also: nearly all actives have a fitted effect of over 50% in size. Summed up:
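To flag cytotoxic compounds, HSE-bla HeLa cells plated at 1500 cells/well were dosed for 5 h at 37 C, followed by the reporter FRET read and then CellTiter-Glo, with luminescence recorded 30 min after reagent addition.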

Experiment [8] in a line: qHTS assay for small molecule activators of the heat shock response signaling pathway (AID 743210; active = well fitted activation curve with a large enough effect in the signal ratio in the repeat runs, with a control signal flat, not every such curve was filed as active; the % refers to the signal ratio;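 also: HeLa cells with beta-lactamase reporter driven by heat shock elements; series mostly up to about 63 µM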). Summed up:
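Beta-lactamase reporter read-out: FRET substrate fluorescence after 2.5 h at RT, following 5 h compound treatment at 37 C of HeLa cells carrying HSE-driven bla reporter; quantitative HTS format.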

Experiment [9] can be described thus: qHTS assay to identify small molecule agonists of the peroxisome proliferator-activated receptor delta (PPARd) signaling pathway - cell viability counter screen (AID 743211). Also: nearly all actives have a fitted effect of over 55% in size. Summed up: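 HEK293H PPARd-bla, 3000 cells/well; 5 h preincubation 37C/5% CO2; cpd in DMSO, 17 h 37C; B/G FRET substrate 2 h RT; CellTiter-Glo 30 min RT, luminescence.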
The target in experiment [10] is Aryl hydrocarbon receptor (Homo sapiens) (UniProt P35869). Description: qHTS assay to identify small molecule that activate the aryl hydrocarbon receptor (AhR) signaling pathway (AID 743085). Also: nearly all actives have a fitted effect of over 15% in size. Also: potency is read from the fitted curve at half-maximal effect.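 As to activation: HG2L7.5c1 human HepG2 liver cells with stably integrated DRE-driven firefly reporter; series mostly up to about 70 µM.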 Put shortly: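 Cell line HG2L7.5c1 (human hepatoma, 20× DRE-luc). Plated, 5 h 37C, compound/DMSO added, 24 h 37C. CellTiter-Fluor 30 min 37C → fluorescence; then ONE-Glo 30 min RT → luminescence.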
Aryl hydrocarbon receptor (Homo sapiens), sequence (P35869 whole entry, looked up): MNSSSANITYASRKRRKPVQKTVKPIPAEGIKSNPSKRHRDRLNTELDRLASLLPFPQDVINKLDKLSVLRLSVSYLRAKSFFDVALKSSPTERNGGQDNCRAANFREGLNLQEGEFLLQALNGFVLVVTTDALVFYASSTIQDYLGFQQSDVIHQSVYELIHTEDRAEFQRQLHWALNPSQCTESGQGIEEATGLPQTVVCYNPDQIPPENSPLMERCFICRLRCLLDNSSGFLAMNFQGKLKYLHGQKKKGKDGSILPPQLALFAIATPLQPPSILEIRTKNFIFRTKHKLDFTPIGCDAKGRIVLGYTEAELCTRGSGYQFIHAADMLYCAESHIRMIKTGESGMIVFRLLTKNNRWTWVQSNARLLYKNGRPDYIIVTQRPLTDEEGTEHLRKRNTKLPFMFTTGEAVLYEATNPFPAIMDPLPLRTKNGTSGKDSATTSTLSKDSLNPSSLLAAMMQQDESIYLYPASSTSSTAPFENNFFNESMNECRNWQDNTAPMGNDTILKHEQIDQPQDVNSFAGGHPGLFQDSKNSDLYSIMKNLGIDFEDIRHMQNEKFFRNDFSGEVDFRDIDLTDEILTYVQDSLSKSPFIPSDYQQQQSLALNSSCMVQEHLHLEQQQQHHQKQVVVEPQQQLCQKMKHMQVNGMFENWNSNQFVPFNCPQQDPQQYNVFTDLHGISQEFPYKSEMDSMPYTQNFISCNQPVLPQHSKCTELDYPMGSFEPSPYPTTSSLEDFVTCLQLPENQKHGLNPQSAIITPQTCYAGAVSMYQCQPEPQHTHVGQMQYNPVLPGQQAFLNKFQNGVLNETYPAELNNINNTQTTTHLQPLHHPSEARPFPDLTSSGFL
% is scaled to controls: 0 for no effect and ±100 for the full control effect.

For the compound `CC(=O)Oc1ccc(C(C)=O)cc1`, the outcome in [1], in experiment [2], in experiment [3], in experiment [4], in experiment [6] and in experiment [8] was inactive. In experiment [9], the compound was called inactive. For the same compound, the Potency entry in experiment [5] and in [7] was “inactive” in each case.
For the compound `CC(C)(C)C(=O)CC(=O)C(C)(C)C`, the Potency result in experiment [10] and in experiment [7] was “inactive” throughout. Besides, the compound was called inactive in [1], in experiment [3] and in experiment [4].
On to `C[Si](C)(C)O[Si](O)(O)O`, for which the Potency entry in [10], in experiment [5] and in experiment [7] was “inactive” in each case. Also, the outcome in experiment [1], in experiment [4] and in [9] was inactive.
Consider `CC(=O)c1ccc2ccc3ccccc3c2c1`, for which the Potency in [10] was 60.8 µM (active). Also, the outcome in [1], in [3], in experiment [6] and in [9] was inactive. The Potency result in experiment [5] and in experiment [7] was “inactive” in each case.
On to `CC(C)(C)OC(=O)c1ccccc1C(=O)O`, for which the compound was called inactive in [1], in [2], in experiment [3], in experiment [4] and in experiment [6]. Moreover, the Potency entry in experiment [5] and in [7] was “inactive” throughout.
In the case of `CCN(CC)CC`, the Potency result in experiment [10], in experiment [5] and in [7] was “inactive” each time. Besides, the compound was classed as inactive in [1], in experiment [4], in experiment [6], in experiment [8] and in experiment [9].
Regarding `CC(C)C(C)C`, the result in experiment [1], in experiment [2], in experiment [3], in [4], in experiment [6] and in [8] was inactive. Besides, the Potency entry in [5] and in experiment [7] was “inactive” in each case.
As to `Clc1cc(Cl)c(Cl)c(Cl)c1Cl`, the Potency result in experiment [10], in experiment [5] and in experiment [7] was “inactive” in each case. Besides, the compound was called inactive in [1], in experiment [4], in experiment [8] and in experiment [9].
For `CNCCc1ccccn1`, the Potency entry in [10], in [5] and in experiment [7] was “inactive” in each case. Also, the result in experiment [1], in [4], in experiment [6], in [8] and in [9] was inactive.
Take `COc1cc2nc(N3CCN(C(=O)C4CCCO4)CC3)nc(N)c2cc1OC` (stereo not given): the Potency result in [10], in [5] and in [7] was “inactive” each time. The compound was classed as inactive in experiment [1], in [3], in experiment [8] and in [9].
With `CN(C)c1cc(NC(=O)CNC(C)(C)C)c(O)c2c1C[C@H]1C[C@H]3[C@H](N(C)C)C(=O)C(C(N)=O)=C(O)[C@@]3(O)C(=O)C1=C2O`, the Potency entry in experiment [10] and in experiment [7] was “inactive” each time. Also, the compound was called inactive in experiment [2], in experiment [3], in [4] and in [8].
Consider `O=C1CC2(CCCC2)CC(=O)N1CCNCC1COc2ccccc2O1` (stereo not given), for which the Potency result in experiment [10], in experiment [5] and in [7] was “inactive” throughout. The compound was classed as inactive in experiment [1], in experiment [6] and in experiment [9].
For `C[C@@H]1CC[C@@]2(OC1)O[C@H]1C[C@H]3[C@@H]4CC[C@H]5C[C@@H](O)CC[C@]5(C)[C@H]4CC(=O)[C@]3(C)[C@H]1[C@@H]2C`, the Potency entry in experiment [10] is “inactive”. Further, the compound was classed as inactive in experiment [1]. In addition, the figures for the activity change, negative = cytotoxicity in experiment [4], in [7] and in experiment [9] were 10.8% [at 5.95 µM], 11.4% [at 5.95 µM] and 5.8% [at 5.95 µM], respectively. Further, the activation was 5.01% [at 8.36 µM] in [5] and 0.0014% [at 5.95 µM] in experiment [8]. The viability change, negative = cytotoxic in experiment [6] is 3.19% [at 8.36 µM].
As to `CCOc1ccccc1OCCN[C@H](C)Cc1ccc(OC)c(S(N)(=O)=O)c1`, the Potency result in experiment [10], in experiment [5] and in experiment [7] was “inactive” throughout. For the same compound, the call in experiment [1], in experiment [4], in experiment [6], in [8] and in experiment [9] was inactive.
Take `COc1ccc2cc(CCC(C)=O)ccc2c1`: in experiment [10], the Potency was 3.2 µM (active). Also, the call in experiment [1], in experiment [3], in experiment [6], in [8] and in [9] was inactive. Besides, the Potency result in experiment [7] is “inactive”.
For `CCCCCCCCS(=O)(=O)O`, the Potency entry in [10], in experiment [5] and in [7] was “inactive” throughout. For the same compound, the compound was called inactive in [1], in experiment [6], in [8] and in experiment [9].
Take `N[C@H]1C(O)O[C@H](CO)[C@@H](O)[C@@H]1O` (stereo not given in full): the Potency result in [10] and in experiment [7] was “inactive” each time. Moreover, the compound was called inactive in experiment [1], in experiment [3], in experiment [4], in experiment [8] and in experiment [9].
In the case of `CC(C)(O)CCCC1=CCC(C=O)CC1` (stereo not given), the Potency result in [10] and in experiment [7] was “inactive” throughout. The result in experiment [1], in experiment [4], in [6], in experiment [8] and in [9] was inactive.
For the compound `C[n+]1ccccc1/C=N/O`, the call in experiment [1], in [2], in experiment [3], in [4], in experiment [6] and in [8] was inactive. For the same compound, in [9], the compound was classed as inactive. The Potency entry in [5] and in experiment [7] was “inactive” each time.
Take `CCNC(=O)C(C)OC(=O)Nc1ccccc1` (stereo not given): the compound was called inactive in experiment [1], in experiment [2], in experiment [3], in experiment [4], in experiment [6] and in experiment [8]. Besides, the call in experiment [9] was inactive. In addition, the Potency entry in experiment [5] and in experiment [7] was “inactive” throughout.
Take `COc1cc(NS(=O)(=O)c2ccc(N)cc2)ncn1`: the Potency result in [10], in experiment [5] and in experiment [7] was “inactive” in each case. In addition, the call in [1], in [4], in experiment [6], in experiment [8] and in [9] was inactive.
As to `CCCCCCCCOCCC#N`, the Potency result in [10] and in experiment [7] was “inactive” throughout. Besides, the compound was classed as inactive in experiment [1], in experiment [3], in experiment [8] and in experiment [9].
For `C=COCCCCO`, the Potency result in experiment [10] and in experiment [7] was “inactive” throughout. The result in [1], in experiment [4], in experiment [8] and in [9] was inactive.
With `COC(=O)/C=C(\C)CCC=C(C)C`, the Potency result in experiment [10] and in experiment [7] was “inactive” throughout. The compound was classed as inactive in experiment [1], in [3], in [4], in [6], in experiment [8] and in experiment [9].
As to `O=Cc1ccccc1S(=O)(=O)O`, the compound was classed as inactive in experiment [1], in experiment [2], in experiment [3], in [4], in experiment [6] and in experiment [8]. Further, the call in experiment [9] was inactive. The Potency entry in experiment [5] and in experiment [7] was “inactive” in each case.
In the case of `CCCCCCCCCCCCCCCCN(C)C`, the activation in experiment [10] is -0.709% [at 8.47 µM]; in experiment [5] it was 0.808% [at 8.36 µM]; in experiment [8], -0.814% [at 5.95 µM]. Besides, the viability change, negative = cytotoxic in experiment [1] is -0.517% [at 8.47 µM]; in experiment [6], 8.57% [at 8.36 µM]. Further, the activity change, negative = cytotoxicity in experiment [7] was -2.6% [at 5.95 µM]; in experiment [9], 1.19% [at 5.95 µM].
